ATXN viability = cell viability loss in ATXN counter-screen. S2 cells (HEK-293 line with an ATXN2-luciferase reporter) viability, CellTiter-Fluor protease fluorescence, 24 h. Potency, µM (doses to about 56.7 µM), actives largely listed as cytotoxic. actives 0.49% (n = 400,000); also: potency is read from the fitted curve at half-maximal effect; nearly all actives have a fitted effect of over 40% in size
ATXN2 expr inh = ATXN2 expression inhibition; HEK-293 ATXN2-luciferase reporter, luminescence, 24 h; actives 0.72% (n = 360,000); AID 1745845; Potency, µM (titrated, usually from 57 µM), without a hit: at the highest dose activity change, negative = inhibition, usual class: inhibitors; also: potency is read from the fitted curve at half-maximal effect; % is scaled to controls: 0 for no effect and ±100 for the full control effect; nearly all actives have a fitted effect of over 55% in size
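qHTS (up to 57 uM final) was run with 24 h compound exposure of reporter cells at 37 °C. Each well was multiplexed: SteadyGlo luminescence measured ATXN2-luciferase expression after a fluorogenic Gly-Phe-AFC viability readout (25 uM final).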
HepG2 tox = counter-screen for TGF-b inhibitors: cytotoxicity in HepG2 cells; HepG2 CAGA-GFP viability, ATP luminescence, 18 h; Potency, µM (highest dose often 46.1 µM), without a hit: at the highest dose activity change, negative = cytotoxicity, most hits filed as cytotoxic; actives 0.76% (n = 410,000); also: potency is read from the fitted curve at half-maximal effect
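CellTiter-Glo luminescence gave cytotoxicity after 18 hours at 37 degrees C. The cells were HepG2 CAGA-GFP in 1% FBS DMEM, stimulated with 500 pg/mL TGF-beta after compound addition. %Activity was normalised to no-cell wells (complete cell-killing) and DMSO (no toxicity), and curves were fitted and classified.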
uPA surface inh = inhibitors of cell surface uPA generation; cell surface uPA generation assay, qHTS; Potency, µM (doses to about 38.3 µM), for inactives: at the top dose activity change, negative = inhibition, usual class: inhibitors; actives 0.31% (n = 330,000); AID 540303; active = well fitted inhibition curve with a large enough effect; inconclusive = small, poorly fitted or top-dose-only effect; inactive = no such curve, though single readings can be large or run the other way; tested in mouse RAW 264.7 cells; also: potency is read from the fitted curve at half-maximal effect; % is scaled to controls: 0 for no effect and ±100 for the full control effect; nearly all actives have a fitted effect of over 55% in size
Giardia killer = kills Giardia lamblia; Giardia lamblia trophozoite viability; activity change, % at 7.66 µM, hits read low; actives 0.15% (n = 340,000); in the data active = activity change below about -80%; inconclusive = between about -30% and that limit;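 also: parasites exposed to compound for two days anaerobically before the ATP read; % is scaled to controls: 0 for no effect and ±100 for the full control effect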
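Each well holds 100 Giardia trophozoites and compound. After two days (48 hrs) at 37 deg C in anaerobic conditions, ATP is quantified by luminescence.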
TGFb inhibitor = inhibitors of TGF-b signaling. HepG2 CAGA-GFP TGF-b/SMAD3 reporter, GFP fluorescence, 18 h; TGF-beta stimulated, 500 pg/mL final. Potency, µM (top dose mostly 46.1 µM), inactives show at the top dose activity, negative = inhibition, hits mostly inhibitors. actives 1.2% (n = 410,000). AID 588855; also: potency is read from the fitted curve at half-maximal effect; % is scaled to controls: 0 for no effect and ±100 for the full control effect; nearly all actives have a fitted effect of over 65% in size
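GFP signal (ex488/em500-530) from TGF-beta-stimulated HEPG2 CAGA-GFP cells, 500 pg/mL final, 18 h at 37 degrees C in DMEM plus 1% FBS, normalized to unstimulated and DMSO-stimulated controls.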
Active calls of the source: *; i = inactive; ? = inconclusive; nt = no result given. Rows were chosen to be rich in hits. Some 2.6% of all compounds tested hit in one or more screens of this group. Unless noted, calls follow the shape of the dose curve; as a rule, active = well fitted curve in the direction sought with a large enough effect; inconclusive = small, poorly fitted or top-dose-only effect, or another doubt; inactive = no such curve, though single readings can be large; an effect the other way counts as inactive or inconclusive.

SMILES	ATXN viability	ATXN2 expr inh	HepG2 tox	uPA surface inh	Giardia killer	TGFb inhibitor
CNC1CCC(N(Cc2cccc(-c3ccncc3)c2)C(=O)c2sc3ccccc3c2Cl)CC1 (stereo not given)	nt	24µM*	nt	nt	nt	nt
COc1cc(O)c(C(=O)/C=C/c2ccccc2)c(OC)c1	nt	?	-52%	8.9µM*	-13	?
COC(=O)c1ccc2nc(C3CCCCC3)c(Cc3ccccc3C(F)(F)F)n2c1	?	?	-105%	nt	nt	22µM*
Nc1c(C(=O)Nc2cccc(C(=O)O)c2)sc2nc3c(cc12)CCCC3	i	4µM*	8%	-16%	?	2%
Cc1cc(C)c2sc(N(CCCN(C)C)C(=O)c3ccc(S(=O)(=O)N(C)Cc4ccccc4)cc3)nc2c1	nt	?	-114%	?	-28	?
CCN(Cc1ccncc1)Cc1ccc2c(c1)CN(C(=O)c1ccccc1-n1cccn1)CCO2	i	nt	nt	nt	nt	nt
Cc1ccc2c(c1)N(C)/C(=C/c1cccc[n+]1C)S2	i	?	11µM*	-11%	15	-2%
CN(C)C(=O)COC(=O)c1ccccc1OCC(=O)Nc1ccc(Br)cc1	nt	nt	-5%	nt	nt	4%
Clc1cccc(Cc2c(-c3ccco3)nc3ccc(Br)cn23)c1	nt	?	-115%	nt	nt	13µM*
CCCCCCCCCC(=O)N[C@@H](Cc1c[nH]c2ccccc12)C(=O)N[C@H](CC(N)=O)C(=O)N[C@@H](CC(=O)O)C(=O)N[C@@H]1C(=O)NCC(=O)N[C@@H](CCCN)C(=O)N[C@@H](CC(=O)O)C(=O)N[C@H](C)C(=O)N[C@@H](CC(=O)O)C(=O)NCC(=O)N[C@H](CO)C(=O)N[C@@H]([C@@H](C)CC(=O)O)C(=O)N[C@@H](CC(=O)c2ccccc2N)C(=O)O[C@@H]1C	nt	5%	nt	nt	nt	nt
COc1cc(C2c3cc4c(cc3C(O)C3COCC23)OCO4)cc(OC)c1OC (stereo not given)	i	-9%	-13%	-11%	-9	10%
Cc1ncc2c(c1CNC(=O)c1ccc3c(c1)OCO3)CCN(C(=O)c1scc3c1CCCC3)C2	i	nt	nt	nt	nt	nt
Cc1ccc(C(=O)Nc2cccc(C(=O)O)c2)cc1S(=O)(=O)N1CCCCC1	i	13µM*	-12%	-10%	-13	-7%
CC1=C(C(=O)N2CCOCC2)CC(CC(=O)NC(c2ccccc2)c2ccccc2)C(=O)N1CCC1=CCCCC1 (stereo not given)	i	-11%	0%	nt	nt	-3%
CC(=O)Nc1ccc(N2CCOCC2)c(Cl)c1	i	0%	-11%	1%	10	-20%
CC1CCc2c(sc(NC(=O)C3=COCCO3)c2C(N)=O)C1 (stereo not given)	i	nt	-5%	7.9µM*	-26	1%
CC(C)N(CCCNC(=O)Nc1ccc(C(C)(C)C)cc1)C[C@H]1O[C@@H](n2cc(Br)c3c(N)ncnc32)[C@H](O)[C@H]1O	nt	22µM*	nt	nt	nt	nt
CSc1ccc(/C=C2\C=Cc3cc([N+](=O)[O-])ccc32)cc1	nt	nt	-3%	nt	nt	3%
Cc1ccccc1C(=O)N1CCc2c(cnc(C)c2CNC(=O)CN2CCCCC2)C1	i	nt	nt	nt	nt	nt
Cc1ccccc1C(=O)NC1CCN(Cc2ccccc2)CC1	i	-9%	3%	0%	3	6%
Cc1ccccc1CS(=O)(=O)Cc1ccc(C(=O)NCCc2ccc(Cl)cc2)o1	nt	nt	-19%	nt	nt	14µM*
O=C(NCCn1cc(SCc2ccc(F)cc2)c2ccccc21)c1cccs1	?	?	-22%	nt	nt	11µM*
COC(=O)C1=C(C)NC(C)=C(C(=O)OC)C1c1cc2cc(C)ccc2[nH]c1=O	i	-5%	0%	-1%	1	?
C=CCc1cccc(C=NNC(=O)CN2CCN(Cc3ccccc3)CC2)c1O	nt	19µM*	nt	nt	nt	nt
Cc1ccc(COc2ccsc2C(=O)NN)cc1	nt	-13%	3%	1%	-18	-2%
SMILES	ATXN viability	ATXN2 expr inh	HepG2 tox	uPA surface inh	Giardia killer	TGFb inhibitor
Nc1cccc2c(O)cccc12	i	-7%	13%	-5%	3	6%
CCCCNC(=S)Nc1cccc(S(=O)(=O)NC2=NCCC2)c1	i	3%	3.5µM*	4%	9	-8%
CCN(CC)C(=O)c1cccc(-c2csc(C(C)(O)c3cccc(F)c3)n2)c1 (stereo not given)	?	28µM*	-19%	nt	nt	?
O=C(Nc1nnc(-c2ccco2)o1)c1ccc([N+](=O)[O-])s1	?	?	-56%	-8%	-81*	?
COc1cccc(-c2ncn(CCc3ccccc3OC)c2C(C)C)c1	11µM*	?	nt	nt	nt	nt
CC(=O)SC[C@@H](C)C(=O)N1CCC[C@H]1C(=O)N[C@@H](Cc1ccccc1)C(=O)O	i	-30%	nt	nt	nt	nt

Compound activity deposited in PubChem BioAssay by National Center for Advancing Translational Sciences (NCATS).
